Measured values as given in PubChem BioAssay AID1159580 (chemical genetic matrix, 2015).
Screen size: about 5,500 compounds; about 2,000 (36%) were called active. Roughly 18% stayed inconclusive and do not appear here. Rule as the data show it: active = normalized growth mostly below about 0.91 (no sharp cut-off); inconclusive = no clear call, values can overlap the other calls; inactive = mostly above about 0.92. Some of the results follow.

Test: chemical genetic growth profiling, strain panel (AID 1159580);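 also: tested at 20 µM; growth read once vehicle control cultures reached saturation at 30 °C; 1 = growth at the plate median or of vehicle wells; lower values mean less growth of the strain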
Settings: growth OD

Measured: normalized growth

CCC(Cc1c(I)cc(I)c(N)c1I)C(=O)O (stereo unspecified)
inactive: S. cerevisiae deletion strains, locus YKL009W, strain mrt4, active compounds read low 0.974 | S. cerevisiae deletion strains, locus YKL068W, active compounds read low 0.986 | S. cerevisiae deletion strains, locus YKL085W, strain MDH1 (second series), active compounds read low 0.982 | S. cerevisiae deletion strains, locus YKL085W, strain MDH1, active compounds read low 0.982 | S. cerevisiae deletion strains, locus YKL160W, strain elf1, active compounds read low 0.961 | S. cerevisiae deletion strains, locus YKL190W, strain CNB1, active compounds read low 1 | S. cerevisiae deletion strains, locus YKR001C, strain vps1, active compounds read low 0.996 | S. cerevisiae deletion strains, locus YKR026C, strain gcn3, active compounds read low 0.946 | S. cerevisiae deletion strains, locus YKR091W, strain srl3, active compounds read low 0.941 | S. cerevisiae deletion strains, locus YLL001W, strain dnm1, active compounds read low 0.977 | S. cerevisiae deletion strains, locus YLL026W, active compounds read low 0.96 | S. cerevisiae deletion strains, locus YLL041C, strain sdh2, active compounds read low 0.954 | S. cerevisiae deletion strains, locus YLR027C, strain aat2, active compounds read low 0.964 | S. cerevisiae deletion strains, locus YLR039C, strain RIC1, active compounds read low 0.933 | S. cerevisiae deletion strains, locus YLR058C, strain SHM2, active compounds read low 1 | S. cerevisiae deletion strains, locus YLR102C, strain apc9, active compounds read low 0.999 | S. cerevisiae deletion strains, locus YLR262C, strain YPT6, active compounds read low 0.936 | S. cerevisiae deletion strains, locus YLR268W, strain sec22, active compounds read low 1 | S. cerevisiae deletion strains, locus YLR330W, strain CHS5, active compounds read low 0.999 | S. cerevisiae deletion strains, locus YLR342W, strain FKS1 (second series), active compounds read low 1 | S. cerevisiae deletion strains, locus YLR342W, strain FKS1, active compounds read low 0.944 | S. cerevisiae deletion strains, locus YLR357W, strain rsc2, active compounds read low 1.02 | S. cerevisiae deletion strains, locus YLR370C, strain arc18, active compounds read low 0.95 | S. cerevisiae deletion strains, locus YLR371W, strain rom2, active compounds read low 1 | S. cerevisiae deletion strains, locus YLR384C, strain iki3, active compounds read low 0.954 | S. cerevisiae deletion strains, locus YLR418C, strain cdc73, active compounds read low 1.02 | S. cerevisiae deletion strains, locus YML016C, strain PPZ1, active compounds read low 0.995 | S. cerevisiae deletion strains, locus YML032C, strain rad52, active compounds read low 1.02 | S. cerevisiae deletion strains, locus YML120C, strain ndi1, active compounds read low 0.95 | S. cerevisiae deletion strains, locus YML124C, strain tub3, active compounds read low 0.992 | S. cerevisiae deletion strains, locus YMR058W, strain fet3, active compounds read low 0.944 | S. cerevisiae deletion strains, locus YMR078C, strain ctf18, active compounds read low 1 | S. cerevisiae deletion strains, locus YMR125W, strain sto1, active compounds read low 0.948 | S. cerevisiae deletion strains, locus YMR129W, active compounds read low 0.932 | S. cerevisiae deletion strains, locus YMR205C, strain PFK2, active compounds read low 0.906 | S. cerevisiae deletion strains, locus YMR223W, strain ubp8, active compounds read low 1.01 | S. cerevisiae deletion strains, locus YMR231W, strain pep5, active compounds read low 0.97 | S. cerevisiae deletion strains, locus YMR263W, strain SAP30, active compounds read low 0.989 | S. cerevisiae deletion strains, locus YMR307W, strain GAS1, active compounds read low 0.963 | S. cerevisiae deletion strains, locus YNL067W, strain RPL9B, active compounds read low 1.01 | S. cerevisiae deletion strains, locus YNL128W, strain TEP1, active compounds read low 1.01 | S. cerevisiae deletion strains, locus YNL153C, strain GIM3, active compounds read low 1.01 | S. cerevisiae deletion strains, locus YNL209W, strain ssb2, active compounds read low 0.966 | S. cerevisiae deletion strains, locus YNL233W, strain BNI4, active compounds read low 1.01 | S. cerevisiae deletion strains, locus YNL248C, strain rpa49, active compounds read low 0.887 | S. cerevisiae deletion strains, locus YNL250W, strain rad50, active compounds read low 0.994 | S. cerevisiae deletion strains, locus YNL271C, strain bni1, active compounds read low 0.979 | S. cerevisiae deletion strains, locus YNL298W, strain CLA4, active compounds read low 0.981 | S. cerevisiae deletion strains, locus YNL307C, strain MCK1, active compounds read low 0.997 | S. cerevisiae deletion strains, locus YNL322C, strain KRE1 (second series), active compounds read low 0.932 | S. cerevisiae deletion strains, locus YNL322C, strain KRE1, active compounds read low 1 | S. cerevisiae deletion strains, locus YNR049C, strain mso1, active compounds read low 0.925 | S. cerevisiae deletion strains, locus YNR052C, strain pop2, active compounds read low 0.998 | S. cerevisiae deletion strains, locus YOL006C, strain TOP1, active compounds read low 1.01 | S. cerevisiae deletion strains, locus YOL012C, strain htz1 1.15 | S. cerevisiae deletion strains, locus YOL147C, strain pex11, active compounds read low 0.999 | S. cerevisiae deletion strains, locus YOR001W, strain rrp6, active compounds read low 1 | S. cerevisiae deletion strains, locus YOR061W, strain CKA2, active compounds read low 0.997 | S. cerevisiae deletion strains, locus YOR069W, strain VPS5, active compounds read low 0.999 | S. cerevisiae deletion strains, locus YOR080W, strain dia2, active compounds read low 0.95 | S. cerevisiae deletion strains, locus YOR083W, strain WHI5, active compounds read low 0.949 | S. cerevisiae deletion strains, locus YOR106W, strain vam3, active compounds read low 0.943 | S. cerevisiae deletion strains, locus YOR136W, strain idh2, active compounds read low 1.02 | S. cerevisiae deletion strains, locus YOR144C, strain elg1, active compounds read low 0.985 | S. cerevisiae deletion strains, locus YOR184W, strain ser1, active compounds read low 1.01 | S. cerevisiae deletion strains, locus YOR265W, strain rbl2, active compounds read low 0.951 | S. cerevisiae deletion strains, locus YOR270C, strain vph1, active compounds read low 0.784 | S. cerevisiae deletion strains, locus YOR290C, strain snf2, active compounds read low 0.92 | S. cerevisiae deletion strains, locus YOR316C, strain cot1, active compounds read low 0.999 | S. cerevisiae deletion strains, locus YPL051W, strain arl3, active compounds read low 0.925 | S. cerevisiae deletion strains, locus YPL055C, strain LGE1, active compounds read low 1.04 | S. cerevisiae deletion strains, locus YPL078C, strain atp4, active compounds read low 0.974 | S. cerevisiae deletion strains, locus YPL106C, strain sse1, active compounds read low 0.951 | S. cerevisiae deletion strains, locus YPL240C, strain hsp82, active compounds read low 0.939 | S. cerevisiae deletion strains, locus YPL241C, strain CIN2, active compounds read low 0.975 | S. cerevisiae deletion strains, locus YPR119W, strain clb2, active compounds read low 0.988 | S. cerevisiae deletion strains, locus YPR141C, strain kar3, active compounds read low 0.988 | S. cerevisiae deletion strains, locus YPR163C, strain tif3, active compounds read low 1.01 | S. cerevisiae deletion strains, locus YPR167C, strain met16, active compounds read low 1 | S. cerevisiae deletion strains, strain wtn01, active compounds read low 1 | S. cerevisiae strains, strain wild type, active compounds read low 0.999
active: S. cerevisiae deletion strains, locus YLR113W, strain HOG1, active compounds read low 0.127 | S. cerevisiae deletion strains, locus YLR221C, strain rsa3, active compounds read low 0.876 | S. cerevisiae deletion strains, locus YLR258W, strain gsy2, active compounds read low 0.909 | S. cerevisiae deletion strains, locus YLR262C, strain YPT6 (second series), active compounds read low 0.698 | S. cerevisiae deletion strains, locus YLR320W, strain mms22, active compounds read low 0.873 | S. cerevisiae deletion strains, locus YNL071W, strain lat1, active compounds read low 0.689 | S. cerevisiae deletion strains, locus YNL183C, strain NPR1, active compounds read low 0.0218 | S. cerevisiae deletion strains, locus YOR070C, strain gyp1, active compounds read low 0.917 | S. cerevisiae deletion strains, locus YOR231W, strain MKK1, active compounds read low 0.113 | S. cerevisiae deletion strains, locus YPL256C, strain CLN2, active compounds read low 0.126
